Caspase-7 inhib: caspase-7 (human) inhibition, allosteric or competitive. P55210. recombinant caspase-7, Ac-DEVD-AFC fluorescence rate. Potency, µM (highest dose often 57.5 µM), for the others: at the highest dose activity change, negative = inhibition, usual class: inhibitors. 75,000 compounds, 0.02% hits; active = well fitted inhibition curve with a large enough effect in the main read-out, with a control signal flat, not every such curve was filed as active; inconclusive = small, poorly fitted or top-dose-only effect, or a change in a side signal; also: % of control where 0% means no effect
Target sequence (P55210 24-198 limits assumed): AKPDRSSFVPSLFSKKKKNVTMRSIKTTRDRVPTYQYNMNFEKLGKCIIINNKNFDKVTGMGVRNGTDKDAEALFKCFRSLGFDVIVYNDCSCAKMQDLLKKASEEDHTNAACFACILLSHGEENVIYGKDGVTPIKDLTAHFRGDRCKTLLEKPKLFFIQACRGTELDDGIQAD
Target sequence (P55210 207-303 limits assumed): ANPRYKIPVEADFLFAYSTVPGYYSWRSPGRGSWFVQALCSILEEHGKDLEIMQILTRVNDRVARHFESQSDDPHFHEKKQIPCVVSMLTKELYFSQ
TSHR agonist: TSH receptor (human) agonism; 73,000 compounds, 0.48% hits; Potency, µM (highest dose often 57.1 µM), for the others: at the top dose activation, actives largely listed as activators; HEK293-CNG-TSHR cells (CNG channel as cAMP sensor), membrane potential dye, cAMP; active = well fitted activation curve with a large enough effect in the main read-out, with a control signal flat, not every such curve was filed as active; inconclusive = small, poorly fitted or top-dose-only effect, or a change in a side signal; inactive = no such curve, though single readings can be large or run the other way; % of control where 0% means no effect;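 also: the control signal comes from parental cells without the receptor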
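cAMP rise detected as CNG-channel membrane depolarization by fluorescent dye (emission 590 nm), 30 min after compound, following 60 min dye loading containing 100 uM RO 20-1724 at room temperature. Cells: TSHR/CNG HEK 293, with parental CNG HEK 293 as control.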
Casp1 inh: caspase-1 (human) inhibition, allosteric or competitive; 75,000 compounds, 0.03% hits; AID 900; Potency, µM (titrated, usually from 57.5 µM), inactives show at the highest dose activity change, negative = inhibition, actives largely listed as inhibitors; Caspase-1 enzyme, Ac-WEHD-AFC fluorogenic rate; P29466;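 also: plate controls were vehicle for no effect and no substrate for full effect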
Target sequence (P29466 120-297 limits assumed): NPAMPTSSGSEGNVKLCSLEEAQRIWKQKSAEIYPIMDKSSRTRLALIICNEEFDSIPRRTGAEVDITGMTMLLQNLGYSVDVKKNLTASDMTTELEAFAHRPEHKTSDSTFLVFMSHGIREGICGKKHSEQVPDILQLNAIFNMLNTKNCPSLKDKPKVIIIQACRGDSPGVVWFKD
Target sequence (P29466 317-404 limits assumed): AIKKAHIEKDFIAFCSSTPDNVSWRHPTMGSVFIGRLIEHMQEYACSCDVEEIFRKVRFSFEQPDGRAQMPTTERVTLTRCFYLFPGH
HEK293 cAMP ctrl: parental HEK293 cAMP activation (counter-screen). parental HEK293 CNG cAMP sensor, membrane potential fluorescence. Potency, µM (titrated, usually from 57.1 µM), for the others: top-dose activation, hits mostly activators. 73,000 compounds, 2.5% hits. AID 938; also: % of control where 0% means no effect; nearly all actives have a fitted effect of over 55% in size
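Parental HEK 293 cells stably expressing a modified CNG channel (no TSHR) report cAMP rise as membrane depolarization. Membrane potential dye with 100 uM RO 20-1724 was loaded for 60 min at room temperature, then compound added for 30 min; fluorescence read at 590 nm.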
CRE-bla Fsk: CRE-bla signaling modulation under forskolin stimulation. Potency, µM (top dose mostly 38.2 µM), inactives show at the highest dose activity change, negative = inhibition, actives largely listed as activators. CHO CRE-bla reporter (cAMP response element driving beta-lactamase), forskolin EC10, beta-lactamase ratio. 71,000 compounds, 2.5% hits; active = well fitted activation curve with a large enough effect in the signal ratio, with a control signal flat, not every such curve was filed as active; inconclusive = small, poorly fitted or top-dose-only effect, or effect the other way, or a change in a side signal; the % refers to the signal ratio; also: % of control where 0% means no effect
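Using CellSensor CRE-bla CHO cells in Opti-MEM with 0.5% dialyzed FBS, compounds were titrated with EC10 NKH 477 for 3 h at 37 °C. CCF4 ratio (460/530 nm) gave %Activity; AC50 derived.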
USP2a inhib: USP2a (human) protease inhibition; USP2a enzymatic assay, qHTS inhibition; Potency, µM (doses to about 38.3 µM), for the others: at the highest dose activity change, negative = inhibition, usual class: inhibitors; 60,000 compounds, 0.1% hits; also: nearly all actives have a fitted effect of over 60% in size
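Inhibition is measured in a cell-free coupled assay with 20 nM USP2 core, 20 nM Ub-PLA2 and 20 uM NBD C6-HPC, 2.5 h incubation. Activity normalized to NEM control.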
Active calls of the source: *; u = inconclusive; x = not tested or not shown; [ ] = dose if it differs, or a comment. A selection: hits, their analogues and other compounds. The true share with any hit is near 5%. Unless noted, calls follow the shape of the dose curve; as a rule, active = well fitted curve in the direction sought with a large enough effect; inconclusive = small, poorly fitted or top-dose-only effect, or another doubt; inactive = no such curve, though single readings can be large; an effect the other way counts as inactive or inconclusive. Potency is read from the fitted curve at half-maximal effect.

SMILES | Caspase-7 inhib | TSHR agonist | Casp1 inh | HEK293 cAMP ctrl | CRE-bla Fsk | USP2a inhib
COc1ccc(CCn2c(N)c(S(=O)(=O)c3cccs3)c3nc4ccccc4nc32)cc1OC | -1% | -6% | -2% | -8% | u | 11%
COC(=O)[C@@]1(Cc2ccc(F)cc2)[C@H]2c3cc(C(=O)N(C)C)n(Cc4ccccc4)c3C[C@H]2CN1C(=O)c1ccccc1 | -8% | u | -5% | 10µM* | -5% | x
O=C(O)/C(=C\c1ccc(O)cc1)c1cccc2ccccc12 | 0%[11.5 µM] | -4%[11.4 µM] | -2%[11.5 µM] | 11%[11.4 µM] | -6%[7.6 µM] | x
C[C@]12C=CC(=O)C=C1CC[C@@H]1[C@H]3C[C@@H](O)[C@](O)(C(=O)CO)[C@]3(C)C[C@H](O)[C@]12F | x | 5% | x | -1% | -6% | x
CCc1nc(N2CCC(C)CC2)c2oc3ccccc3c2n1 | -2% | u | -2% | 16µM* | 10µM* | -23%
CCCCNc1nc(C)nc2c1nc(-c1ccccc1)n2CCCN1CCCCC1C (stereo unspecified) | -1% | u | -2% | u | 9% | x
COc1ccc(N2CCN(c3nc(NCCc4ccc(OC)c(OC)c4)nc(OC)n3)CC2)cc1 | -13% | u | -7% | u | 3.2µM* | 20%
C=CC(C1=CC(=O)C(OC)=C(OC)C1=O)c1ccccc1 (stereo unspecified) | -3% | x | -1% | x | x | u
CC(C)Sc1nc2c(c(=O)n(C)c(=O)n2C)n1Cc1ccc(Cl)cc1 | 0% | u | -1% | 7.9µM* | 5% | -11%
CCOC(=O)OCC1OC(C#Cc2ccccc2)C=CC1Oc1cccc(N(C)C)c1 (stereo unspecified) | -3%[11.5 µM] | 17%[11.4 µM] | 0%[11.5 µM] | 24%[11.4 µM] | x | x
COc1cccc([C@H]2Oc3ccc(OC)cc3/C(=N\O[C@@H]3O[C@H](COC(C)=O)[C@H](OC(C)=O)[C@H](OC(C)=O)[C@H]3OC(C)=O)[C@@H]2O)c1 | -1%[11.5 µM] | 4%[11.4 µM] | 1%[11.5 µM] | 0%[11.4 µM] | x | x
CCN1CCN(C(=O)c2nn(-c3ccc(C)cc3)c(=O)c3c2c2ccccc2n3C)CC1 | -1% | u | 2% | u | u | 2%
CCOc1ccc(OCC)c(NC(=O)CSc2nc3ccccc3c(=O)n2C)c1 | 0% | u | 0% | u | u | 10%
COc1cc(S(=O)(=O)N2CCCCCC2)c(OC)cc1Br | 0% | u | -3% | 16µM* | -6% | -3%
O=S(=O)(c1ccccc1S(=O)(=O)N1CCCCC1)N1CCCCC1 | -2% | u | -1% | u | -10% | -1%
COc1cccc(-c2nn(C)c3sc(C(=O)Nc4ccc5c(c4)OCCO5)cc23)c1 | -9% | 29% | -12% | 15% | 1.3µM* | -8%
CC(C)(C)CC(C)(C)c1ccc(O)c(C[N+](C)(C)[O-])c1 | 2%[11.5 µM] | 2%[11.4 µM] | -1%[11.5 µM] | -1%[11.4 µM] | 18%[7.6 µM] | x
COc1ccc(N2CCN(Cc3nc4c(c(=O)n(C)c(=O)n4C)n3Cc3ccccc3C)CC2)cc1 | -2% | 10µM* | -1% | 4% | u | x
CC1(C)OC(=O)C(=CNc2ccccc2)C(=O)O1 | 0% | 2% | 1% | 6% | 26% | -4%
O=C(O)C(F)(F)C(F)(F)C(F)(F)C(F)(F)C(=O)O | 0%[11.5 µM] | 6%[11.4 µM] | -2%[11.5 µM] | 3%[11.4 µM] | -2%[7.6 µM] | x
COC(c1ccccc1Br)C(C)/C=C/CCO (stereo unspecified) | -1%[11.5 µM] | -4%[11.4 µM] | -1%[11.5 µM] | -2%[11.4 µM] | x | x
c1coc(Cn2c(SCc3nc4ccccc4[nH]3)nnc2-c2cccs2)c1 | 0% | 30% | -1% | 8% | -5% | -4%
CC(C)(C)c1cc(C(=O)/C=C/c2ccc(C(=O)O)cc2)cc(C(C)(C)C)c1 | u | 19% | -5% | 28% | x | x
CCn1c(SCC(=O)NCc2ccco2)nc2cccnc21 | 6% | -3% | 0% | 5% | u | -7%
O=C1/C(=C/c2ccccc2)[C@@H](NC2CCCCC2)c2ccccc21 | -4%[11.5 µM] | 3%[11.4 µM] | 0%[11.5 µM] | 18%[11.4 µM] | u | x
SMILES | Caspase-7 inhib | TSHR agonist | Casp1 inh | HEK293 cAMP ctrl | CRE-bla Fsk | USP2a inhib
CCn1cnc2scc(-c3ccccc3)c2c1=O | 0% | u | -1% | u | 12% | 25%
CCCCCc1c(C)nc(Nc2nc(C)c3cc(OC)ccc3n2)[nH]c1=O | 0% | u | 2% | 10µM* | -2% | 52%
O=C(NCCN1CCOCC1)c1cc2ccccc2o1 | 3% | -2% | 0% | 0% | 3% | -4%
Cc1nn(CC(=O)NCc2ccccc2)c(=O)c2ccccc12 | 0% | 0% | -2% | 2% | -1% | 15%
COC(=O)c1ccc(COC(=O)C23CC4CC(CC(O)(C4)C2)C3)o1 | -1% | 25µM* | -2% | 7% | 4% | 8%
COc1ccc(C(=O)CSc2nc3nc(C)cc(C)n3n2)cc1OC | 1% | 1% | 2% | 0% | 4µM* | 7%
COCCN1Cc2cccc(C(=O)Nc3cc(C)cc(C)c3)c2C1=O | 0% | 11% | 0% | 8% | 8% | 29%
C=CCNC(=O)c1c(N)n(-c2ccc3c(c2)OCO3)c2nc3ccccc3nc12 | -12% | -1% | -5% | 1% | 1µM* | 26%
Cc1nnc2ccc(Oc3ccc(-c4ccccc4)cc3)nn12 | -2% | u | 0% | u | 0.79µM* | 26%
CCCn1cnc2c(SCc3ccc(Cl)cc3)nc(N)nc21 | 2%[11.5 µM] | 8%[11.4 µM] | 2%[11.5 µM] | -7%[11.4 µM] | 3.2µM* | x
O=C(O)C(=Cc1ccc(-c2ccccc2)cc1)C(=O)O | -3%[11.5 µM] | 5%[11.4 µM] | -1%[11.5 µM] | 6%[11.4 µM] | u | x
COc1cccc(NC(=O)CSc2nc3n[nH]c(C)c3c(=N)n2-c2cccc(OC)c2)c1 | -2% | 6% | -7% | 8% | 2.5µM* | 38%
COC(=O)[C@@H](NC(=O)c1cc(-c2ccccc2)nc2ccccc12)c1ccccc1 | x | u | x | 3.2µM* | -4% | x
O=C(c1ccc(Cl)c(Cl)c1)N(Cc1ccco1)c1ccc(O)cc1 | 13µM* | u | 0% | u | 2% | 1%
N#Cc1nc(COc2ccc(Cl)cc2)oc1NCc1ccc2c(c1)OCO2 | -7% | u | -10% | 10µM* | 12% | -25%
CC(C)(C)C(=O)[C@H]([C@@H](c1ccccc1)N1CCOCC1)N1CCOCC1 | 0%[11.5 µM] | 11%[11.4 µM] | -1%[11.5 µM] | 25%[11.4 µM] | 1%[7.6 µM] | x
CCOC(=O)N1CCN(C(=O)c2cc(-c3ccc(OCC)cc3)nc3ccccc23)CC1 | -2% | 18% | -3% | 17% | u | 43%
O=C(COc1ccccc1)N(Cc1ccco1)c1ccc(O)cc1 | -1% | 20µM* | 0% | 22% | -15% | 2%
Cn1nc(-c2ccc(Cl)cc2)c2cc(C(=O)NCCCN3CCOCC3)sc21 | -1% | 12% | -4% | 6% | 7.9µM* | x
COc1cc2c(cc1O)CC[C@@H]1[C@@H]2CC[C@@]2(C)[C@H](O)CC[C@H]12 | 0% | u | 1% | u | u | -5%
COC(=O)c1cccc(NC(=O)CSc2nnc(COc3ccccc3)n2C)c1 | 0% | 3% | 1% | 12% | -4% | -3%
